# Compound activity: PubChem, several laboratories
# Sampled rows, rich in hits. Any-hit rate of the full collection: about 4.9%.
# SKKanGAS inh: inhibitors of SKKanGAS S. pyogenes growth in kanamycin (SK-promoter or general growth effect) | BacTiter-Glo, 6 h | inhibition, % at 7.5 µM | 1.3% of 300,000 active;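 active means mean replicate score, as percent of positive control median, at least 50; inconclusive means mean below 50 but one replicate at or above 50; inactive means mean and every replicate below 50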;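 further: strain carries kanamycin resistance gene driven by streptokinase promoter and grows in 40 µg/ml kanamycin; loss of luminescence reflects streptokinase promoter inhibition or plain growth inhibition; 0% = median of DMSO wells and 100% = positive control at its reference dose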
# NALP3 yeast inh: NALP3 inhibition in yeast; Yeast reconstituted NLRP3/ASC/caspase-1, beta-gal luminescence, 24 h; inhibition, % at 10 µM; 0.39% of 330,000 active; AID 2825;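 active means inhibition of 50% or more; inactive means inhibition below 50%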;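 further: plate controls were induced DMSO wells for no effect and uninduced yeast grown without galactose for full effect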
# tim10-1 inh: inhibits growth of tim10-1 mutant yeast. S. cerevisiae tim10-1 ts strain growth, BacTiter-Glo, 24 h. inhibition, % at 20 µM. 2.2% of 330,000 active;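 active means inhibition of at least 40%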;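 further: mutant grown at 25 °C; 0% = DMSO wells with yeast and 100% = wells holding no yeast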
# tim23-1 inh: inhibits growth of tim23-1 mutant yeast; S. cerevisiae tim23-1 growth, BacTiter-Glo luminescence, 24 h; inhibition, % at 20 µM; 1.3% of 330,000 active;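 active means growth inhibition of the mutant yeast at or above 50%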;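 further: temperature-sensitive mutant grown at 25 °C; plate controls were DMSO-treated mutant yeast for no effect and medium wells lacking yeast for full effect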
# NALP1 yeast inh: blocks the NALP1 inflammasome reconstituted in yeast. inhibition, % at 10 µM. 0.61% of 280,000 active. S. cerevisiae NALP1/ASC/caspase-1 growth, X-gal OD620, 72 h; in the data active means inhibition mostly above about 24%, no sharp cut-off; inactive means mostly below about 32%
# TIM10 inh: TIM10 yeast growth inhibition | S. cerevisiae TIM10 strain growth, BacTiter-Glo luminescence, 24 h | inhibition, % at 10 µM | 1.4% of 330,000 active;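 active means inhibition of 40% or more at the single tested concentration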;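 further: wild-type TIM10 isogenic control strain grown at permissive 25 °C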
# tim23-1 confirm: confirmation of tim23-1 mutant yeast growth inhibitors. S. cerevisiae tim23-1 growth, BacTiter-Glo luminescence, 24 h. 83% of 4,400 active. shares compounds with tim23-1 inh. inhibition, % at 20 µM;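 active means inhibition above about 39% in either of two replicate wells at 20 µM, limit read from the data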;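 further: temperature-sensitive tim23-1 mutant grown at 25 °C; 0% = DMSO wells with yeast and 100% = medium wells without yeast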
# Starred values were filed as active, the others as inactive; ? = inconclusive; . = no result given.
SMILES,SKKanGAS inh,NALP3 yeast inh,tim10-1 inh,tim23-1 inh,NALP1 yeast inh,TIM10 inh,tim23-1 confirm
COC(=O)[C@H](Cc1ccccc1)N1C/C=C\COc2c(Cl)cc(Cl)cc2S1(=O)=O,.,.,20,52*,.,-9,37
C/C(N)=C(/C#N)C(=O)CSc1nc2ccccc2c(=O)n1Cc1ccc(C)cc1,0,3,29,57*,0,18,35
NC(C(=O)O)C(c1ccccc1)C(F)F (configuration not stated),-1,5,-1,7,-4,-5,.
COc1cc(/C=C/C(=O)OCC(=O)NCc2ccccc2OC)ccc1O,-5,14,-10,89*,.,-10,17
O=C(O)Cn1cc(CN2CCOCC2)c2ccccc21,0,17,8,1,11,-9,.
Cc1ccc(NC(=O)Cn2cnc3cc([N+](=O)[O-])ccc3c2=O)c(Cl)c1,2,1,-13,-10,-1,9,.
CCOC(=O)C1CCN(S(=O)(=O)c2ccc3c(c2)CC(C)N3C(=O)C2CCC2)CC1 (configuration not stated),-1,-1,27,51*,-8,38,43*
Cc1cc(N)n2nc(-c3ccccc3)c(-c3ccccc3)c2n1,-9,24,16,59*,-2,10,46*
CCCCNC(=O)Cn1c(=O)c2c(ncn2CCC(C)C)n(Cc2ccccc2)c1=O,3,20,-9,-1,5,9,.
Nc1cc(S(=O)(=O)N2CCOCC2)ccc1Oc1cccc(Br)c1,.,34,28,14,.,9,.
COC1=CC(=O)c2ccccc2C1=O,.,-35,38,78*,.,25,79*
CCOc1ccccc1N1CCN(C(=O)c2ccc3nc(N)sc3c2)CC1,.,12,13,26,.,15,.
Cc1c(C(=O)OC(C)C)sc(N)c1C(=O)OC(C)C,-14,30,-8,17,36,2,.
COc1ccc(OC)c(N(CC(=O)NCCSCc2ccco2)S(=O)(=O)c2ccc(OC)c(OC)c2)c1,11,1,-9,-7,13,15,.
CC(=O)c1ccc(/C=C/c2nc3ccccc3n2C)o1,5,-15,-9,-13,8,11,.
CC1=C(C(=O)OC(C)C)C(c2ccccc2)NC(=S)N1C (configuration not stated),-6,0,1,14,14,7,.
CCOC(=O)c1sc(-c2cccc(C(F)(F)F)c2)nc1O,1,-3,3,14,22,2,.
Cc1ccc(/C=N/NC(=O)c2csc3c2CCCC3)cc1,-3,32,35,63*,18,22,59*
Cc1cccc(NC(=S)NNC(=O)c2ccc(Br)o2)c1,2,25,26,12,11,28,.
Cn1c2ccccc2c(=O)c2cc(C#Cc3ccsc3)ccc21,9,-34,0,-14,-11,-8,.
Nc1c(N(Cc2ccco2)C(=O)c2ccc(Cl)cc2)c(=O)[nH]c(=O)n1Cc1ccccc1,.,20,0,60*,.,16,66*
CCc1ccc(C2NC(=O)c3ccccc3O2)cc1 (configuration not stated),?,37,9,52*,2,10,29
Cc1cc(OCC(=O)c2cccc(C(F)(F)F)c2)n2cnnc2n1,-4,17,6,6,-6,11,.
CCOc1ccc(C2NC(=O)c3ccccc3O2)cc1 (configuration not stated),3,22,16,21,5,30,.
COc1ccc(Cn2c(O)c(C=Nc3ccc(O)cc3)c3ccccc3c2=O)cc1,20,27,30,30,39,34,.
SMILES,SKKanGAS inh,NALP3 yeast inh,tim10-1 inh,tim23-1 inh,NALP1 yeast inh,TIM10 inh,tim23-1 confirm
O=C(/C=C\Nc1cccc(F)c1)c1cccs1,2,33,8,53*,56,24,51*
COc1cc(C=O)c(Br)cc1OCc1ccc(C)cc1,12,-25,13,65*,4,39,57*
O=C(Nc1ccn(Cc2ccc(Cl)cc2)n1)c1ccc2c(c1)OCO2,-12,31,8,59*,8,35,63*
CCOC(=O)CSC1=C(C#N)C(c2ccc(C)s2)CC(=O)N1 (configuration not stated),-11,23,-2,58*,1,22,46*
COC(=O)c1ccc(NC(=O)c2nc(S(=O)(=O)Cc3cccc(C)c3)ncc2Cl)cc1,104*,16,32,69*,9,1,51*
COC(=O)C(=NNc1c(C)n(C)n(-c2ccccc2)c1=O)C(=O)OC,-10,15,7,7,9,-22,.
C/C(=N\Nc1cc(N2CCOCC2)ncn1)c1ccc(O)cc1,-6,24,-3,-5,1,-15,.
Cc1ccc(C(=O)N/N=C/c2ccc(-c3ccc(Br)cc3[N+](=O)[O-])o2)o1,5,20,17,50*,9,24,67*
O=C1NC(=S)SC1=C1CCCCCC1,0,28,24,50*,-17,3,69*
COc1ccc(-c2nc3ccccn3c2CN2CCN(c3ccccc3F)CC2)cc1,7,25,33,55*,1,28,40*
COc1ccc(S(=O)(=O)N2CCOC23CCN(S(=O)(=O)c2cc(F)ccc2F)CC3)cc1,-3,35,35,53*,.,-5,38
Cc1nc2ccccc2nc1Nc1cccc(Cl)c1,-2,18,39,61*,5,26,41*
COc1cccc(NC(=S)N2CCC(c3ccc(C)cc3)C2)c1 (configuration not stated),-4,28,13,53*,-1,11,37
NC(=O)C1CCN(C(=O)c2ccc3c(=O)n(Cc4ccco4)c(SCC(=O)c4ccccc4)nc3c2)CC1,4,-8,22,58*,7,3,18
Cc1ccccc1-c1nn2c(-c3ccccc3)nnc2s1,-1,10,38,53*,22,18,51*
CCOc1ccc(-n2ccnc(SCC(=O)Nc3ccc(CC)cc3)c2=O)cc1,1,33,16,56*,.,7,53*
CCCCCCC(=O)Nc1nc(C)c(-c2csc(Nc3ccc(Cl)cc3)n2)s1,17,6,39,24,-37,23,.
N#C/C(=C/c1ccc(N2CCOCC2)o1)c1nc2ccccc2[nH]1,.,10,18,57*,-3,34,66*
O=[N+]([O-])c1ccc(CNc2cccc(Cl)c2)s1,1,22,23,57*,10,23,56*
Cc1cccc(/C=N/NC(=O)c2c(-c3ccccc3)noc2C)c1O,8,13,24,53*,5,33,51*
